Screening results: PubChem BioAssay, National Center for Advancing Translational Sciences (NCATS)
This is a sample that favours compounds with a hit; in the whole collection about 5.3% have one here.
Tau ThT inhib = blocks human tau fibril formation measured by thioflavin T; P10636; recombinant tau K18 P301L, heparin-induced fibrillization, ThT fluorescence; Potency, µM (top dose mostly 57.4 µM), inactives show at the top dose activity, negative = inhibition, actives largely listed as inhibitors; 270,000 tested, 2.1% active; AID 1460; also: potency is read from the fitted curve at half-maximal effect; nearly all actives have a fitted effect of over 55% in size
Target sequence (P10636 561-689 P618L limits assumed): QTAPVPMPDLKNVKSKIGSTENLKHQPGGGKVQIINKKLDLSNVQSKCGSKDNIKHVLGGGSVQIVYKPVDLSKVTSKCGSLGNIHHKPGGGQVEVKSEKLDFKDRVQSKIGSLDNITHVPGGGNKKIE
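Heparin-induced fibrillization of the P301L-mutant K18 repeat-domain fragment of human tau was followed by ThT binding in quantitative high-throughput format.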
Tau FP inhib = blocks human tau fibril formation measured by polarization | K18 P301L tau heparin fibrillization, Alexa594 FP, 6 h | Potency, µM (top dose mostly 57.7 µM), for the others: at the top dose activity, negative = inhibition, most hits filed as inhibitors | 280,000 tested, 0.39% active | AID 1468; also: potency is read from the fitted curve at half-maximal effect; nearly all actives have a fitted effect of over 55% in size
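K18 P301L tau (15 uM unlabeled/0.24 uM Alexa 594-labeled, final) + compound + heparin 20 uM final; 100 mM NaOAc pH 7; 6 hr 37 C; ThT 30 uM final added, 1 hr RT; FP ex 555/em 632 nm.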
Coupling enz = coupling enzyme interference in Giardia aldolase counter-screen; coupling enzyme system counterscreen, AmpLite Red fluorescence; activity change, negative = inhibition, % at 58.2 µM, hits read low; 290,000 tested, 0.67% active; AID 2472; in the data active = activity change below about -30%
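Counterscreen of the coupled detection system alone, without aldolase: glyceraldehyde-3-phosphate coupling enzymes plus AmpLite Red readout. Compounds at 57.5 uM final, 10 min RT preincubation, 20 min RT reaction, fluorescence 525/598 nm.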
Tau fluor cs = counter-screen for tau fibril formation inhibitors; tau K18 P301L (four-repeat tau fragment) Alexa594 fluorescence, heparin fibrillization; Potency, µM (titrated, usually from 57.7 µM), inactives show at the highest dose activity change, negative = decrease; 280,000 tested, 0.93% active; AID 1463; also: potency is read from the fitted curve at half-maximal effect; nearly all actives have a fitted effect of over 55% in size
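Human K18 P301L tau (15 uM unlabeled plus 0.24 uM Alexa 594-labeled, final) in 100 mM sodium acetate pH 7 was mixed with compound and 20 uM heparin and incubated 6 hr at 37 C.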
JMJD2E inh = JMJD2E (human) inhibition. Potency, µM (highest dose often 57.1 µM), inactives show at the highest dose activity change, negative = inhibition, most hits filed as inhibitors. B2RXH2. JMJD2E catalytic domain, FDH-coupled NADH fluorescence (FDH is formaldehyde dehydrogenase). AID 2147. 230,000 tested, 1.6% active; active = well fitted inhibition curve with a large enough effect, not every such curve was filed as active; inconclusive = small, poorly fitted or top-dose-only effect, or another doubt; inactive = no such curve, though single readings can be large or run the other way;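 also: potency is read from the fitted curve at half-maximal effect; 0% = wells with enzyme and -100% = buffer wells without enzyme; nearly all actives have a fitted effect of over 50% in size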
Target sequence (B2RXH2 1-337 limits assumed): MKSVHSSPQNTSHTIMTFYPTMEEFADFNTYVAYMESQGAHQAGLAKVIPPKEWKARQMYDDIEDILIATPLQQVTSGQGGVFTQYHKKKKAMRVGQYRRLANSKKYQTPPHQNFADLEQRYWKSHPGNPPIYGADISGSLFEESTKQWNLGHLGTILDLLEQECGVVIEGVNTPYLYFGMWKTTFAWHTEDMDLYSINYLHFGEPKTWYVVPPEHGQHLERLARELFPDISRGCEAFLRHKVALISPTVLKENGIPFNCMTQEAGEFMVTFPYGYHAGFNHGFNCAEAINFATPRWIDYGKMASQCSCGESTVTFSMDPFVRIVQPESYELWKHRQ
Sfp PPTase inh = inhibitors of Bacillus subtilis Sfp phosphopantetheinyl transferase. Q9F4F7. Biochemical Sfp PPTase activity, qHTS. Potency, µM, for the others: largest response in the series, negative = inhibition, hits mostly inhibitors. 310,000 tested, 3.5% active. AID 1490;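 also: the enzyme is Sfp with the accession as filed and its product quenches rhodamine fluorescence; potency is read from the fitted curve at half-maximal effect; 0% = enzyme reaction without inhibitor and -100% = no enzyme wells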
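Reaction rates are the 30-min fluorescence difference (ex 525, em 598 nm) in wells containing 15 nM Sfp, 5 uM rhodamine-CoA and 12.5 uM BHQ-2-YbbR at pH 7.6 with 10 mM MgCl2.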
The depositor's hits bear a star; ? = inconclusive; / = not tested or not shown; ! = not active in a repeat; [ ] = another dose, or the depositor's remark. Unless noted, calls follow the shape of the dose curve; as a rule, active = well fitted curve in the direction sought with a large enough effect; inconclusive = small, poorly fitted or top-dose-only effect, or another doubt; inactive = no such curve, though single readings can be large; an effect the other way counts as inactive or inconclusive. Unless noted, % is scaled to controls: 0 for no effect and ±100 for the full control effect.

SMILES | Tau ThT inhib | Tau FP inhib | Coupling enz | Tau fluor cs | JMJD2E inh | Sfp PPTase inh
COc1ccc(CN2C(=O)c3cccnc3C2Nc2ccc(C)cc2)cc1 (stereo not given) | -8% | 7% | 0 | -14% | ? | -5%
Cc1ccc(-n2c(-c3ccncc3)n[nH]c2=S)cc1C | -4% | 3% | 6 | -4% | 3% | 45µM*
O=C1Oc2ccccc2C(=O)C1C(CC(O)c1ccc(-c2ccc(Br)cc2)cc1)c1ccccc1 (stereo not given) | / | / | / | / | / | 18%
CSc1nc2oc3c(c2c2nncn12)CC(C)(C)SC3 | ? | -12% | -20 | -10% | ? | 40µM*
CCOC(=O)c1cc(C(=O)OCC)cc(-n2c(C)cc(C(=O)CN3CCOCC3)c2C)c1 | -8% | -1% | 4 | 0% | 13µM* | -7%
CCn1c(C)c(C)c2cc(C(=O)NCC(C)c3ccccc3)ccc21 (stereo not given) | ? | 5% | / | -29% | / | /
O=C(/C=C/NCC(=O)c1ccccc1)c1ccc(Br)cc1 | ? | -8% | -1 | -25% | -10% | -29%
Fc1ccc(-c2ccnc(=S)[nH]2)cc1 | ? | ? | 0 | -12% | -4% | 20µM*
Cc1ccccc1NC(=O)c1c(C)oc2ccc(O)c(CN3CCCC3)c12 | -9% | 0% | / | -10% | / | /
Cc1ccc(C(=O)Nc2ccc(C(=O)N/N=C/c3c[nH]c4ccccc34)cc2)cc1 | 13µM* | 11% | -2 | 14µM*[quencher] | ? | 13%
CCCc1ccc(OCc2ccc(C(=O)Nc3ccccc3C(=O)OC)o2)cc1 | ? | -4% | / | -22% | / | /
O=C(C1=C(O)C(=O)N(c2ncccn2)C1c1ccc(Cl)c(Cl)c1)c1ccco1 (stereo not given) | 18µM* | ? | -1 | ? | ? | 56µM*
COc1cc2ccccc2cc1C(=O)N(CCN(C)C)c1nc2ccc(C)cc2s1 | / | / | 2 | / | / | 79µM*
Cc1cc(C)c([N+](=O)[O-])cc1-c1ccc(/C=N/c2c(-c3ccco3)nc3ccccn23)o1 | 5µM* | ? | -22 | 25µM*[quencher] | ? | ?
COc1ccc(C2CC(=O)Oc3c(C(CCN4CCCC(C)C4)c4ccc(N(C)C)cc4)c(OC)cc(OC)c32)cc1 (stereo not given) | -7% | 11% | 2 | -1% | -12% | 89µM*!
COc1ccc(OC)c(C2=Nn3c(nnc3-c3ccccc3O)SC2)c1 | / | / | -4 | / | / | -23%
O=C(N/N=C/c1ccc2c(c1)OCO2)c1ccccn1 | -14% | -8% | -2 | -1% | 1% | 79µM*
O=C(OCc1cnc(Cl)s1)c1ccccc1Cl | -3% | 8% | -3 | -3% | 6% | 11%
CCOC(=O)c1c(NS(C)(=O)=O)sc2c1CCC(C)C2 (stereo not given) | ? | -1% | 8 | -16% | ? | -14%
CCCOC(=O)c1c(NC(=O)C2C3C=CC(C3)C2C(=O)O)sc2c1CCC(C)C2 (stereo not given) | ? | ? | 18 | -23% | 6% | 40µM*
CCOC(=O)c1ccc(NC(=O)Nc2ccc3snnc3c2)cc1 | 4% | 11µM* | / | -25% | / | /
O=C(c1ccc(=O)oc1)N1CCCc2ccccc21 | -12% | -5% | -3 | -6% | 14µM* | ?
O=C(N/N=C1/C[C@@H](O)[C@@H](O)[C@@H]2[C@@H]3C(=O)N(C[C@@H]4CCCO4)C(=O)[C@H]3CC[C@H]12)OCc1ccccc1 | 0%[11.5 µM] | ? | 4 | 1%[11.6 µM] | / | -1%
Cc1ccccc1-n1c(=O)c2c3c(sc2n2cnnc12)CCCC3 | -2% | -2% | / | -4% | / | /
c1ccc(CCNc2ncnc3ccccc23)cc1 | -3% | -4% | 1 | 0% | -16% | -8%
Cc1cccc(NNC(=S)Nc2c(C)cccc2C)c1 | / | / | 0 | / | / | 9%
Cc1ccc(Nc2c(-c3ccc(N4CCOCC4)cc3)nc3c(C)cccn23)cc1 | ? | 9% | / | ? | / | /
